# Sampled rows, rich in hits. Any-hit rate of the full collection: about 7.3%.
# Tau fibril FP – inhibitors of human tau fibril formation; P10636; K18 P301L tau heparin fibrillization, Alexa594 FP, 6 h; Potency, µM (doses to about 57.7 µM), for inactives: at the top dose activity, negative = inhibition, usual class: inhibitors; hit rate 0.39% among 280,000; AID 1468; note: nearly all actives have a fitted effect of over 55% in size
# Target sequence (P10636 561-689 P618L limits assumed): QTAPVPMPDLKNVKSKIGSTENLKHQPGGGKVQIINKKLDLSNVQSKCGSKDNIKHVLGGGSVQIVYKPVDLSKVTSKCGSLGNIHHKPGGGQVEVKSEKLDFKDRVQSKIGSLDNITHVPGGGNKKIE
#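 FP of Alexa 594-tau after heparin (20 uM) induction. Substrate: human K18 P301L, 15 uM unlabeled, 0.24 uM labeled. Buffer 100 mM sodium acetate pH 7. 6 hr, 37 C.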
# Tau fibril ThT – blocks human tau fibril formation measured by thioflavin T | hit rate 2.1% among 270,000 | AID 1460 | P10636 | recombinant tau K18 P301L, heparin-induced fibrillization, ThT fluorescence | Potency, µM (titrated, usually from 57.4 µM), without a hit: at the top dose activity, negative = inhibition, most hits filed as inhibitors; note: nearly all actives have a fitted effect of over 55% in size
#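 Heparin-induced fibrillization of the P301L-mutant K18 repeat-domain fragment of human tau was followed by ThT binding in quantitative high-throughput format.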
# Gal4-VP16 FLuc – inhibits Gal4-VP16 luciferase reporter, ROR gamma counter-screen; Potency, µM (doses to about 53.6 µM), for the others: at the highest dose activity, negative = inhibition, usual class: inhibitors; Drosophila S2 Gal4-VP16 UAS-luciferase, luminescence, 20 h; hit rate 3.5% among 310,000;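 note: Gal4-VP16 expression switched on by copper sulfate through the metallothionein promoter; nearly all actives have a fitted effect of over 50% in size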
# RORgamma inh – blocks mouse ROR gamma transcriptional activity. Drosophila S2 Gal4-RORgamma UAS-luciferase reporter, 20 h. Potency, µM (titrated, usually from 53.6 µM), inactives show top-dose activity change, negative = inhibition, usual class: inhibitors. P51450. hit rate 5.4% among 310,000; note: nearly all actives have a fitted effect of over 60% in size
# Target sequence (P51450 whole entry, looked up, the tested form may be a part): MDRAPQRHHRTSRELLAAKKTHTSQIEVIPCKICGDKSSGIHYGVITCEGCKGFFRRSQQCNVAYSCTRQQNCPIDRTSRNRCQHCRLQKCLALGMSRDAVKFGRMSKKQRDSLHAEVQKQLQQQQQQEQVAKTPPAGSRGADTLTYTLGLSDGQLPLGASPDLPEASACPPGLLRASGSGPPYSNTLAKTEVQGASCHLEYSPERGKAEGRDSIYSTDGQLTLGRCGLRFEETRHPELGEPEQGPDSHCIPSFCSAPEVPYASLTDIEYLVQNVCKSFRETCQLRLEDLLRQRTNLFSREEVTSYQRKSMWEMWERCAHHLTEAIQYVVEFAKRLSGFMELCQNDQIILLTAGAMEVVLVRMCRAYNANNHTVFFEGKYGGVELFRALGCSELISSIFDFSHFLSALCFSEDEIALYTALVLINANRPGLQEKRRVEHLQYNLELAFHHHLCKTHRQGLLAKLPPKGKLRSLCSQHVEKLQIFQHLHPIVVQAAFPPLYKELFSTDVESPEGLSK
#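 Luminescence from a UAS-regulated Photinus luciferase reporter in stably transfected Drosophila Schneider cells is measured; decreased signal marks ROR gamma inhibition. Fusion expression is induced by 700 uM copper sulfate for 20 hr.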
# Tau fluor cs – counter-screen for tau fibril formation inhibitors. Potency, µM (top dose mostly 57.7 µM), without a hit: top-dose activity change, negative = decrease. hit rate 0.93% among 280,000. tau K18 P301L Alexa594 fluorescence, heparin fibrillization. AID 1463; note: nearly all actives have a fitted effect of over 55% in size
#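 Human tau K18 P301L (15 uM unlabeled, 0.24 uM Alexa 594-labeled) in 100 mM sodium acetate pH 7 with 20 uM heparin, 6 hr at 37 C. ThT 30 uM added, 1 hr ambient; Alexa 594 FP and total fluorescence read at 555/632 nm.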
# * = called active by the depositor; ? = inconclusive; / = not tested or not shown; [ ] = another dose, or the depositor's remark. Calls come from the whole dose curve; as a rule, active = well fitted curve in the direction sought with a large enough effect; inconclusive = small, poorly fitted or top-dose-only effect, or another doubt; inactive = no such curve, though single readings can be large; an effect the other way counts as inactive or inconclusive. % is set by controls: 0 for no effect and ±100 for the full control effect; potency is the fitted concentration of half-maximal effect.
SMILES,Tau fibril FP,Tau fibril ThT,Gal4-VP16 FLuc,RORgamma inh,Tau fluor cs
CCn1c(O)c(N=NC(=O)Cn2ccc(C(F)(F)F)n2)c2ccccc21,3.4%,6.8%,-4.4%,-5.0%,6.9%
CCCCn1c(O)c(N=Nc2ccccn2)c2ccccc21,-7.6%,?,?,10µM*,-18.6%
COC(=O)c1c(NC(=O)COC(=O)c2ccc(O)cc2)sc2c1CCCCC2,?,0.7%,17.8µM*,?,?
O=C(NCCNC(=O)c1cc(Cl)ccc1Cl)c1ccccn1,/,/,-5.1%,13.6%,/
COc1ccc(N2C(=O)C(Cl)=C(Nc3ccccc3O)C2=O)cc1,?,10µM*,-21.6%,?,?
O=C(COc1ccccc1Cl)N1CCN(c2ccc([N+](=O)[O-])c(N3CCOCC3)c2)CC1,-5.7%,12.6µM*,-19.0%,?,?
NC(=O)CSc1ncc2c(n1)-c1ccccc1N(Cc1ccc(F)cc1)S2(=O)=O,-6.2%,3.9%,/,/,-13.4%
O=C1CCC=C1[C@@H](O)CCc1ccccc1,-3.4%[11.6 µM],-4.7%[11.5 µM],-1.3%[10 µM],-15.9%[10 µM],-4.8%[11.6 µM]
CC1=C(C(=O)O)N2C(=O)[C@@H](NC(=O)C(N)C3=CCC=CC3)[C@H]2SC1 (some centres undefined),?,?,/,/,-29.8%
CCn1ccnc1CN(C)Cc1cn(-c2ccccc2)nc1-c1ccc(OC)cc1F,-1.9%,-14.1%,?,3.55µM*,-11.9%
COc1ccc(OC)c(C2C(C(N)=O)=C(C)Nc3nc(-c4cccc(Cl)c4)nn32)c1 (centres undefined),5.2%,-10.0%,17.8µM*,?,-11.3%
COC(=O)c1ccc(-n2c(/C=C/c3cc(OC)c(OC)c(OC)c3)nc3cc(Cl)ccc3c2=O)cc1,2.3%,3.8%,/,/,4.4%
CCOC(=O)C1=CN(C(=O)OC(C)(C)C)C(CN2C(=O)COCC2=O)C1 (centres undefined),/,/,?,-25.2%,/
Cc1nc2cc(Cl)ccc2c(=O)n1Cc1ccncc1,/,/,-0.3%,2.6%,/
CCn1c2ccc(Cl)cc2c2nc3ccccc3nc21,-10.3%,15.8µM*,-9.2%,-35.6%,-22.6%
COc1cc(/C=C2\SC(=Nc3ccc(Cl)c(C(=O)O)c3)NC2=O)c(Br)c(Br)c1O,/,/,2.1%,-16.6%,/
NS(=O)(=O)c1ccc(CCNC(=O)c2coc3ccccc3c2=O)cc1,/,/,2.6%,8.5%,/
Fc1ccc(Cn2c(-c3cscn3)nc3ccccc32)c(Cl)c1,3.5%,-7.7%,-0.1%,-36.3%,-7.2%
Cc1cc(C)cc(NC(=S)Nc2ccc(Cl)c(Cl)c2)c1,?,-2.5%,?,10µM*,?
CCCN1CCN(CC2=C(C(=O)OCC)C(c3cccc(OC)c3OC)NC(=O)N2)CC1 (centres undefined),-4.8%,2.3%,/,/,-5.5%
CC1CC(C)(C)NC(=S)N1CCCC(=O)Nc1ccccc1F (centres undefined),4.0%,-10.2%,-12.1%,17.8µM*,-6.7%
Cn1c(=O)[nH]c(=O)c2c1nc(N1CCCCC1)n2C/C=N/NC(=O)c1cc(Br)ccc1O,?,-12.3%,?,12.6µM*,-6.2%
O=C1C=CC(=O)C2=C1C1c3ccccc3C2c2ccccc21,35.5µM*,20µM*,?,10µM*,?
COc1ccccc1CNC(=O)C(=O)NCC1OCCN1S(=O)(=O)c1ccc(Br)cc1 (centres undefined),/,/,1.5%,40.8%,/
CN(C)c1ccc(N=Nc2cccc3ccoc23)cc1,11.4%,1.41µM*,-6.5%,-26.6%,15.8µM*[quencher]
SMILES,Tau fibril FP,Tau fibril ThT,Gal4-VP16 FLuc,RORgamma inh,Tau fluor cs
CN(Cc1ccccc1)C(=O)c1ccc(CSc2nc3cccnc3n2Cc2ccccc2)cc1,12.4%,-10.1%,/,/,-10.7%
CCCOc1ccc2c(c1)C(=NN=C(N)N)c1cc(OCCC)ccc1-2,/,/,-22.6%,14.1µM*,/
CC1(C)COC(/C=C/c2cccc([N+](=O)[O-])c2)=N1,3.1%,-2.8%,1.41µM*,?,-8.3%
Cc1ccccc1C1C(C#N)=C2N=C(N)c3c(sc4c3CCCCC4)N2C2=C1C(=O)CC(C)(C)C2 (centres undefined),2.3%,?,?,12.6µM*,-20.5%
Cc1cc(Nc2ccccc2)c2c([N+](=O)[O-])ccc(C)c2n1,8.4%,12.2%,35.5µM*,?,7.7%
O=c1[nH]c2ccccc2nc1C(F)(F)C(F)F,-4.9%,-0.7%,-4.6%,-12.4%,3.4%
CC(=O)Nc1ccc(S(=O)(=O)NCc2ccncc2)cc1,3.4%,6.3%,2µM*,7.08µM*,2.9%
O=C(Cn1nc2ccccc2n1)N/N=C/c1ccc(F)cc1,/,/,0.8%,23.6%,/
O=C(Nc1nc2ccc(F)cc2s1)c1nc(S(=O)(=O)Cc2ccccc2)ncc1Cl,-13.3%,7.08µM*,/,/,-29.6%
CCOCCc1nn2c(=O)cc(COC(=O)c3ccccc3Br)nc2s1,5.3%,?,/,/,2.2%
S=C(Nc1nc2c(s1)CCCC2)NC1CC1,/,/,1.78µM*,1.26µM*,/
CCCCCCc1ccc(N2C[C@H](Cc3ccccc3)[C@@H](CC(=O)Nc3ccccc3)C2=O)cc1,/,/,-3.9%,-7.7%,/
CCS(=O)(=O)N1CCc2cc(C(=O)NCc3ccccc3OC)ccc21,3.1%,?,/,/,?
O=C(CS(=O)(=O)c1cccc2nsnc12)Nc1ccccc1Cl,-3.0%,0.1%,/,/,-3.2%
O=C(Nc1ccc(Cl)cc1)Nc1ccccc1Sc1ncc([N+](=O)[O-])s1,?,/,?,11.2µM*,?
COc1ccccc1N1Cc2ccccc2C1,-3.7%,?,-8.6%,10.3%,-16.9%
c1ccc(OCCn2c(-c3ccco3)nc3ccccc32)cc1,2.9%,-5.8%,0.5%,11.2µM*,1.8%
Cc1ccccc1NC(=O)C(=O)NCCc1c[nH]c2ccccc12,14.4%,-15.0%,8.3%,24.8%,?
Cc1noc(C)c1-c1ccc2ncnc(N(C)Cc3ccco3)c2c1,-9.7%,-21.4%,?,12.6µM*,-21.6%
COc1ccc(CCNC(=O)CSc2nnc(CNC(=O)c3cc(OC)c(OC)c(OC)c3)o2)cc1OC,/,/,3.3%,-20.7%,/
COCCCNc1nc2c(c(=O)n(Cc3ccccc3)c(=O)n2C)n1C,1.1%,3.9%,/,/,-8.5%
CC1=NN(c2ccccc2)C(=O)C1N=Nc1ccccc1 (centres undefined),3.7%,?,-15.6%,?,-9.7%
CN(C)S(=O)(=O)c1cccc(-c2cn3cc(Cl)ccc3n2)c1,-4.4%,-8.4%,?,12.3%,-0.9%
O=c1c(O)cccc2cc(O)c(O)c(O)c12,11.2µM*,3.16µM*,-7.7%,-14.2%,2.51µM*[quencher]
CC1CN(C(=S)Nc2ccccc2)N(c2ccccc2)C1 (centres undefined),-0.8%,-7.7%,-12.1%,11.2µM*,-5.1%
CC(=O)Sc1nc(-c2ccccc2)[nH]c1S(=O)(=O)c1ccc(C)cc1,39.8µM*,28.2µM*,10.3%,-15.3%,-29.8%
COc1ccc(NC(=O)Nc2cccc(C)n2)cc1,6.0%,?,-2.8%,0.1%,-13.2%

# From PubChem BioAssay
